In PubChem BioAssay (NCATS):
Results filed as inconclusive are left out. Where a call stands in place of a potency, no number is given. Activity calls are given as the source filed them. The call rests on the fitted dose curve; in most records, active means well fitted inhibition curve with a large enough effect; inconclusive means small, poorly fitted or top-dose-only effect; inactive means flat fitted curve, though single readings scatter.

System: Zika virus NS2B-NS3 protease
Experiment: Primary screen GU AMC qHTS for Zika virus inhibitors (AID 1347154); further: nearly all actives have a fitted effect of over 70% in size
Conditions: Zika NS2B-NS3 unlinked protease, AMC fluorogenic substrate; series mostly up to 54.1 µM
Procedure, shortened: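 Unlinked Zika NS2B hydrophilic domain–NS3 protease complex at 25 nM in 10 mM Tris-HCl pH 8.0, 0.01% Tween 20, with an AMC peptide substrate. Fluorescence change (340/450 nm) over 15 min at room temperature, normalized to controls, fitted to 4-parameter Hill.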

Compound	Potency
CCCCCC(C)N (configuration not stated)	inactive
NC(=O)CCCCC1CCSS1 (configuration not stated)	inactive
COCC(=O)Nc1c(I)c(C(=O)NCC(O)CO)c(I)c(C(=O)N(C)CC(O)CO)c1I (configuration not stated)	inactive
Cc1cc(C)c(NC(=O)CN(CC(=O)O)CC(=O)O)c(C)c1Br	inactive
NCc1ccc(S(N)(=O)=O)cc1	inactive
CO[C@@]1(NC(=O)C(C(=O)O)c2ccc(O)cc2)C(=O)N2C(C(=O)O)=C(CSc3nnnn3C)CO[C@@H]21 (some centres not stated)	inactive
C[C@@H](c1ncncc1F)C(O)(Cn1cncn1)c1ccc(F)cc1F (some centres not stated)	inactive
Cc1ccsc1/C=C/C1=NCCCN1C	inactive
CC(=O)N1C[C@H](O)C[C@H]1C(=O)O	inactive
CCN(CC)S(=O)(=O)c1ccc(C(=O)O)cc1	inactive
OCCN1C[C@H](O)[C@@H](O)[C@H](O)[C@H]1CO	inactive
CC1(C)S[C@@H]2[C@H](NC(=O)C(C(=O)O)c3ccccc3)C(=O)N2[C@H]1C(=O)O (some centres not stated)	inactive
O=C(/C=C/c1ccccc1)OCc1ccccc1	inactive
O=C(O)C(S)C(S)C(=O)O (configuration not stated)	inactive
COc1ccccc1OC(=O)Oc1ccccc1OC	inactive
CCN(CC)CC1CCCCN1CC(=O)N1c2ccccc2C(=O)Nc2cccnc21 (configuration not stated)	inactive
COc1ccc2cc(CCC(C)=O)ccc2c1	inactive
CCCNC(C)(C)COC(=O)c1ccccc1	inactive
Cn1c(=O)c2c(ncn2CCO)n(C)c1=O	inactive

Compound	Potency
CC(=O)Nc1cccc(O)c1	inactive
CC[N+](CC)(CC(=O)Nc1c(C)cccc1C)Cc1ccccc1	inactive
Nc1c2c(nc3c1CCC3)CCCC2	inactive
NS(=O)(=O)c1ccc(C(=O)O)cc1	inactive
CC(C)(C)C(=O)OCOC(=O)[C@@H]1N2C(=O)[C@@H](NC(=O)[C@H](N)c3ccccc3)[C@H]2SC1(C)C	inactive
O=C(c1ccccc1)C(O)c1ccccc1 (configuration not stated)	inactive
CC(=O)Nc1ccc(C(=O)O)cc1	inactive
C=CCSCC1Nc2cc(Cl)c(S(N)(=O)=O)cc2S(=O)(=O)N1 (configuration not stated)	inactive
NS(=O)(=O)c1ccc(NC(=O)CCC(=O)O)cc1	inactive
CCOC(=O)[C@H](CCc1ccccc1)N[C@@H](C)C(=O)N1CCC[C@H]1C(=O)O	inactive
CC[N+](C)(CC)CCOC(=O)C1c2ccccc2Oc2ccccc21	inactive
CC(=O)NCc1c(I)c(NC(C)=O)c(I)c(C(=O)O)c1I	inactive
CCN(CC)C(=O)c1cccc(C)c1	inactive
CN/C(=C\[N+](=O)[O-])NCCSCc1csc(CN(C)C)n1	inactive
Cc1cc(O)cc(C)c1Cl	inactive
Nc1ncnc2c1ncn2[C@@H]1O[C@H](COP(=O)(O)O)[C@@H](O)[C@H]1O	inactive
CC(CSC(=O)c1ccccc1)C(=O)N1C[C@@H](Sc2ccccc2)C[C@H]1C(=O)O (some centres not stated)	inactive
CC(C)C[C@@H](N)C(=O)O	inactive
